# Laboratory results: publication PMC7862700, “An all-to-all approach to the identification of sequence-specific readers for epigenetic DNA modifications on cytosine”
# Assays:
# Assay in all cases: DAPPL (digital affinity profiling via proximity ligation, sequencing); 10 mM Tris-HCl pH 7.5, 50 mM NaCl, 1 mM DTT, 4% glycerol, room temperature, 30 min; GST-TFs on glutathione beads, 16-mer random dsDNA library, 0.1% formaldehyde crosslink after washing; high values mean tight binding
# FLI1 = molecular target: T1, FLI1 (Homo sapiens, UniProt Q01543 1-452); conditions: protein: recombinant; tags: N-terminal GST; dsDNA, one strand shown
# T1 sequence: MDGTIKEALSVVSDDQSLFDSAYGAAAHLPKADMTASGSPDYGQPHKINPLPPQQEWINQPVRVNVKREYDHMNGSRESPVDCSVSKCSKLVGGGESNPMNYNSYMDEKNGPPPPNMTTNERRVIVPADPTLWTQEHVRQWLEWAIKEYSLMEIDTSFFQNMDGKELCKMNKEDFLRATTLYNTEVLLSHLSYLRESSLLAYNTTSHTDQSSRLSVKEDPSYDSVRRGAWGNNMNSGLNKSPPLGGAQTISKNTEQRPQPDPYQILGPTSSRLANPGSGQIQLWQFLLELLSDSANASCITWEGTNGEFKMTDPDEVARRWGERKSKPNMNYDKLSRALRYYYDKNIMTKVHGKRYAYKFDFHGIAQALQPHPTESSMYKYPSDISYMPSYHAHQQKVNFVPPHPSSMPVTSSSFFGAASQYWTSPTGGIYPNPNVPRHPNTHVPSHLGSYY
# Summary of the method: (§1)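 After expression in yeast as GST fusions, human transcription factors were bound to glutathione beads, DNA-barcoded and mixed with a tag-only sample. The pools were incubated with 200 nmole of a 16-mer random double-stranded DNA library in Tris/NaCl/DTT/glycerol buffer (30 min, room temperature), washed and crosslinked with 0.1% formaldehyde. Proximity ligation with BsaI/T4 ligase ran for 1 h at 37 °C, before PCR amplification and sequencing on an Illumina NextSeq500. Binding signal is a hexamer's read frequency for a factor divided by its frequency for the tag-only sample.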
# ELK1 = molecular target: T2, ELK1 (Homo sapiens, UniProt P19419 1-428); conditions: protein: recombinant; tags: N-terminal GST; dsDNA, one strand shown
# T2 sequence: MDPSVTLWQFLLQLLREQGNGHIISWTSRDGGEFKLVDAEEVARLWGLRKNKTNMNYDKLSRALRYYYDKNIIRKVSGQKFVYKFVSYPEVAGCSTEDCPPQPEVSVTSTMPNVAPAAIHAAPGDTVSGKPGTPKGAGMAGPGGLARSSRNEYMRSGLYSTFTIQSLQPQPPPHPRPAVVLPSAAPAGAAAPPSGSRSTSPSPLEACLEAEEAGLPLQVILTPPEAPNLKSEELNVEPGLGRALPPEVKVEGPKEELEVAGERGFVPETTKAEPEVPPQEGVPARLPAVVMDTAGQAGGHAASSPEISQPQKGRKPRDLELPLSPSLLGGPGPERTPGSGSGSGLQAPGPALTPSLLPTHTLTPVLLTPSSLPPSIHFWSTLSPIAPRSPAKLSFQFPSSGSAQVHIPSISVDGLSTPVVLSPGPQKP
# Summary of the method: as §1
# GABPA = molecular target: T3, GABPA (Homo sapiens, UniProt Q06546 1-454); conditions: protein: recombinant; tags: N-terminal GST; dsDNA, one strand shown
# T3 sequence: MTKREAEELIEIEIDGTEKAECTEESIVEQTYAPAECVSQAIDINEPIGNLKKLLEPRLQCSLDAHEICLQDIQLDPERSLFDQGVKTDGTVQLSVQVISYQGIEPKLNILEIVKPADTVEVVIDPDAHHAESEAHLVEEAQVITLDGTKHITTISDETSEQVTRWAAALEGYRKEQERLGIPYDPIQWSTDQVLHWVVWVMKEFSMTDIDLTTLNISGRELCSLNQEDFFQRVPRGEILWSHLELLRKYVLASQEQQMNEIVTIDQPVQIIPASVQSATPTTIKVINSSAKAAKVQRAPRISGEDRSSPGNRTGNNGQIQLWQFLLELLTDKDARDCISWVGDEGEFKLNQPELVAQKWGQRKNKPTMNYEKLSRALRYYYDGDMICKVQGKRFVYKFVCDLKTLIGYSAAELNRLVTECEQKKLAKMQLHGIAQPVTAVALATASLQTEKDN
# Summary of the method: as §1
# ERG = molecular target: T4, ERG (Homo sapiens, UniProt P11308 1-479); conditions: protein: recombinant; tags: N-terminal GST; dsDNA, one strand shown
# T4 sequence: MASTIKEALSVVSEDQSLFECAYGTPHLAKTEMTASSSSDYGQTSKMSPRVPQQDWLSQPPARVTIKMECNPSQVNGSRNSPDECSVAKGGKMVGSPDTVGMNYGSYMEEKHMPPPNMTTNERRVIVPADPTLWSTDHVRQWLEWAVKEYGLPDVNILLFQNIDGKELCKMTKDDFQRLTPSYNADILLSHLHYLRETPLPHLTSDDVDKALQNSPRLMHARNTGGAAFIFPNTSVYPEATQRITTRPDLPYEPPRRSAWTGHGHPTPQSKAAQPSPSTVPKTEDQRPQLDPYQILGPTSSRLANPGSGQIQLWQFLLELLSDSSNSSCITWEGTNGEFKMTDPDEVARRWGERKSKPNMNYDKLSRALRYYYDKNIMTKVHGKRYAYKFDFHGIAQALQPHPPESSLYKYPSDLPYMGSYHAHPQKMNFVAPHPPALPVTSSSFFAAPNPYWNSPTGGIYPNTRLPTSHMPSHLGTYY
# Summary of the method: as §1
# ELF1 = ELF1 (Homo sapiens, UniProt P32519 1-619); conditions: protein: recombinant; tags: N-terminal GST; dsDNA, one strand shown
# Summary of the method: as §1
# EHF = molecular target: T5, EHF (Homo sapiens, UniProt Q9NZC4 1-300); conditions: protein: recombinant; tags: N-terminal GST; dsDNA, one strand shown
# T5 sequence: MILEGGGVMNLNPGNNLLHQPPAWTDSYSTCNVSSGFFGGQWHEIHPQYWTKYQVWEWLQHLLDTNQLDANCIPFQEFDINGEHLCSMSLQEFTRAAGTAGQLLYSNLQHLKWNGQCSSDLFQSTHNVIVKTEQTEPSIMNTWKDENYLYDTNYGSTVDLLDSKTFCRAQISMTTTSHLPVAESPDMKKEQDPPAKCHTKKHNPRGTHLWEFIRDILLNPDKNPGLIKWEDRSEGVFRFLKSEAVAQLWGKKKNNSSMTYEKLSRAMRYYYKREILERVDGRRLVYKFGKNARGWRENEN
# Summary of the method: as §1
# SPI1 = SPI1 (Homo sapiens, UniProt P17947 1-270); conditions: protein: recombinant; tags: N-terminal GST; dsDNA, one strand shown
# Summary of the method: as §1
# SPIB = SPIB (Homo sapiens, UniProt Q01892 1-262); conditions: protein: recombinant; tags: N-terminal GST; dsDNA, one strand shown
# Summary of the method: as §1
# ELK3 = molecular target: T6, ELK3 (Homo sapiens, UniProt P41970 1-407); conditions: protein: recombinant; tags: N-terminal GST; dsDNA, one strand shown
# T6 sequence: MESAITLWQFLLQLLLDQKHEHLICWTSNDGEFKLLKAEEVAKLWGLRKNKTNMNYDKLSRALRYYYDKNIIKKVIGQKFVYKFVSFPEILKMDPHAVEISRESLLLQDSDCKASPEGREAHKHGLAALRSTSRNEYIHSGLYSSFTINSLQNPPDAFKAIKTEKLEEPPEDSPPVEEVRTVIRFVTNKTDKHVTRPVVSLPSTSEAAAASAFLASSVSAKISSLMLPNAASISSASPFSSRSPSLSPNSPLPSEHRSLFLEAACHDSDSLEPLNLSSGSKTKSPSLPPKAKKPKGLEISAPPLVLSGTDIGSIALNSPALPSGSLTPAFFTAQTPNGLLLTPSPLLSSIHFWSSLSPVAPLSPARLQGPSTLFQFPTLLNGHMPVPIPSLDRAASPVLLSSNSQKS
# Summary of the method: as §1
# FEV = molecular target: T7, FEV (Homo sapiens, UniProt Q99581 1-238); conditions: protein: recombinant; tags: N-terminal GST; dsDNA, one strand shown
# T7 sequence: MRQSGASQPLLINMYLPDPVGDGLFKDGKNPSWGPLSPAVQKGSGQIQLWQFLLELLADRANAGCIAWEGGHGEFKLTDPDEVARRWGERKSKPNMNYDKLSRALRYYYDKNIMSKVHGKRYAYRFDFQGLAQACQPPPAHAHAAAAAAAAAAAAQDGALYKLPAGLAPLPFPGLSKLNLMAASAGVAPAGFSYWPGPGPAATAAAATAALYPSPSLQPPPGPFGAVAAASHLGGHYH
# Summary of the method: as §1
# ETV5 = ETV5 (Homo sapiens, UniProt P41161 1-510); conditions: protein: recombinant; tags: N-terminal GST; dsDNA, one strand shown
# Summary of the method: as §1
# HSF1 = HSF1 (Homo sapiens, UniProt Q00613 1-529); conditions: protein: recombinant; tags: N-terminal GST; chain copies: 3; dsDNA, one strand shown
# Summary of the method: as §1
# SPIC = molecular target: T8, SPIC (Homo sapiens, UniProt Q8N5J4 1-248); conditions: protein: recombinant; tags: N-terminal GST; dsDNA, one strand shown
# T8 sequence: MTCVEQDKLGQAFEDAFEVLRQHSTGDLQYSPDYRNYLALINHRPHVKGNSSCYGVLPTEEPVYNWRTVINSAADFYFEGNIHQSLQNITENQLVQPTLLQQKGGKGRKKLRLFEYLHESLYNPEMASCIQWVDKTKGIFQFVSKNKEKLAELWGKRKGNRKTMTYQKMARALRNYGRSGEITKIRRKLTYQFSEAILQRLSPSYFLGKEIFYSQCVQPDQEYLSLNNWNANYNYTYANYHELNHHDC
# Summary of the method: as §1
# ELF4 = ELF4 (Homo sapiens, UniProt Q99607 1-663); conditions: protein: recombinant; tags: N-terminal GST; dsDNA, one strand shown
# Summary of the method: as §1
# ELK4 = molecular target: T9, ELK4 (Homo sapiens, UniProt P28324-2 1-405); conditions: protein: recombinant; tags: N-terminal GST; dsDNA, one strand shown
# T9 sequence: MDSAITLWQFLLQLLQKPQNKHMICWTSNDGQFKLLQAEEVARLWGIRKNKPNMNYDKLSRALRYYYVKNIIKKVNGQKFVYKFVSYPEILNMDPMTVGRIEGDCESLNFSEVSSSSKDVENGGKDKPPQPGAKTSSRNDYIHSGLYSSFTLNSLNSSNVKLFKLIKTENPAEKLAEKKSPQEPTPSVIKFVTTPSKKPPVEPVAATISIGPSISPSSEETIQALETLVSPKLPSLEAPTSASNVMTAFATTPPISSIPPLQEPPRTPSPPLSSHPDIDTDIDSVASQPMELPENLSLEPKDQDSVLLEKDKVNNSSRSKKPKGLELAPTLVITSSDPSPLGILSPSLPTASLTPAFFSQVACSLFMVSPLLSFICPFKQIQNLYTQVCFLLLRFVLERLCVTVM
# Summary of the method: as §1
# ETV2 = molecular target: T10, ETV2 (Homo sapiens, UniProt O00321 1-342); conditions: protein: recombinant; tags: N-terminal GST; dsDNA, one strand shown
# T10 sequence: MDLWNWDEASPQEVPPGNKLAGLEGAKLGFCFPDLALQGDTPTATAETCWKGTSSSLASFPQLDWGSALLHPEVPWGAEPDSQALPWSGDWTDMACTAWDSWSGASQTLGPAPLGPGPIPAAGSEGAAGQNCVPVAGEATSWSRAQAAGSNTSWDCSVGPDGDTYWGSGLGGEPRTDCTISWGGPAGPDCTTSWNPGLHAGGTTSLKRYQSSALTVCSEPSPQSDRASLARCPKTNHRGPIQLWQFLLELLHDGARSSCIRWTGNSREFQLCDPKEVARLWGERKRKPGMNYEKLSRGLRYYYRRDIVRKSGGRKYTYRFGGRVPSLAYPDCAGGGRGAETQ
# Summary of the method: as §1
# ELF3 = molecular target: T11, ELF3 (Homo sapiens, UniProt P78545 1-371); conditions: protein: recombinant; tags: N-terminal GST; dsDNA, one strand shown
# T11 sequence: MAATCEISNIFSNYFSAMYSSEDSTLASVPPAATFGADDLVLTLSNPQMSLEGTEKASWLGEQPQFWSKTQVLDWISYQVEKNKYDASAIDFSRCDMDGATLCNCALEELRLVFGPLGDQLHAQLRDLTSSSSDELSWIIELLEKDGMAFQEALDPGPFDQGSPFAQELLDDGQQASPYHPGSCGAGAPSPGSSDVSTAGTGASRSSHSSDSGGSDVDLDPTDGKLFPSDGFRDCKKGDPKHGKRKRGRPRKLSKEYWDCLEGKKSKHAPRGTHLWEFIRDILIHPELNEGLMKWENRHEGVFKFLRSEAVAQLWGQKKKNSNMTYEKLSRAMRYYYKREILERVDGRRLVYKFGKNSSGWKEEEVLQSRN
# Summary of the method: as §1
# CRX = CRX (Homo sapiens, UniProt O43186 1-299); conditions: protein: recombinant; tags: N-terminal GST; dsDNA, one strand shown
# Summary of the method: as §1
# ETV1 = ETV1 (Homo sapiens, UniProt P50549 1-477); conditions: protein: recombinant; tags: N-terminal GST; dsDNA, one strand shown
# Summary of the method: as §1
# Chain of CRX (O43186 whole entry): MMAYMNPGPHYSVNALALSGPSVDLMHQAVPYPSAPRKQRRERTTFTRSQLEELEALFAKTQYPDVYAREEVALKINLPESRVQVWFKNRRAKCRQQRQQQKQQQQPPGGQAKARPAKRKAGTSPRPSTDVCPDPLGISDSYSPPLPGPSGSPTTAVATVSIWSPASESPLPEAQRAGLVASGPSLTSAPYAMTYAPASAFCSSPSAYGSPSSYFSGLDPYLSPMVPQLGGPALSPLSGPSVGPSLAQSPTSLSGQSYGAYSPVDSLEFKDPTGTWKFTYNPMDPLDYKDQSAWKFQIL
# Chain of ETV5 (P41161 whole entry): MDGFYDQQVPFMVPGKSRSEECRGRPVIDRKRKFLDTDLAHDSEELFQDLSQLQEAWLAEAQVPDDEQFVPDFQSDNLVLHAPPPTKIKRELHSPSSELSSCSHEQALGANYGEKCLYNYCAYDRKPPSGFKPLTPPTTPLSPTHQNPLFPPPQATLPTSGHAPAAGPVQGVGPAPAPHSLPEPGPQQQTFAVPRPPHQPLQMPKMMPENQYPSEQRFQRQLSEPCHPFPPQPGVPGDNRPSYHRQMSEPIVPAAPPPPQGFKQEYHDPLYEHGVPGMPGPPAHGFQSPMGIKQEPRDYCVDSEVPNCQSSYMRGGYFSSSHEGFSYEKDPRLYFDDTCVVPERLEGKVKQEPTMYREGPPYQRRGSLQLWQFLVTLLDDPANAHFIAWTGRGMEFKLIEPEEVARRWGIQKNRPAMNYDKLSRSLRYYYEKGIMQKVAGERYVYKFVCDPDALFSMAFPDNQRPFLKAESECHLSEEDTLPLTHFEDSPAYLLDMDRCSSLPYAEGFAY
# Chain of SPIB (Q01892 whole entry): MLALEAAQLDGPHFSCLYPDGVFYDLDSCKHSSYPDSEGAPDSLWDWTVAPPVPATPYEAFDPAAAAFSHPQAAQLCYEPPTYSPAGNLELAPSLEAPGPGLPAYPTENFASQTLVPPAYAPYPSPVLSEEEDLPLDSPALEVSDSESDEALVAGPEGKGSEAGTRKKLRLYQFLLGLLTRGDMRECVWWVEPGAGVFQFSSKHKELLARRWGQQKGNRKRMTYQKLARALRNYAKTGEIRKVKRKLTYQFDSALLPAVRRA
# Chain of HSF1 (Q00613 whole entry): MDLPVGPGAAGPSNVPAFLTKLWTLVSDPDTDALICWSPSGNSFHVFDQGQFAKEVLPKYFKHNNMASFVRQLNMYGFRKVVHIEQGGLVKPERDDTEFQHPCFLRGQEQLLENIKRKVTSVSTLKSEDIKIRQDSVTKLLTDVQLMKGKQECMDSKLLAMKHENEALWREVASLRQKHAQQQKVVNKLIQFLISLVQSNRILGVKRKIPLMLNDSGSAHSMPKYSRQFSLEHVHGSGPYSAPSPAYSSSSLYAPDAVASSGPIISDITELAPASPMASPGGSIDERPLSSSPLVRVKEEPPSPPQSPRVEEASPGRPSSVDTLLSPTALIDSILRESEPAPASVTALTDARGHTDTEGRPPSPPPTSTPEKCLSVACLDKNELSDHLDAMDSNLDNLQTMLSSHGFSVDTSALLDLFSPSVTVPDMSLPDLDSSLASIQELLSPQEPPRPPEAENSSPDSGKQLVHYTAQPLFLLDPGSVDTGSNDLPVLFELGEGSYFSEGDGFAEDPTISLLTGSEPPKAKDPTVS
# Chain of ELF1 (P32519 whole entry): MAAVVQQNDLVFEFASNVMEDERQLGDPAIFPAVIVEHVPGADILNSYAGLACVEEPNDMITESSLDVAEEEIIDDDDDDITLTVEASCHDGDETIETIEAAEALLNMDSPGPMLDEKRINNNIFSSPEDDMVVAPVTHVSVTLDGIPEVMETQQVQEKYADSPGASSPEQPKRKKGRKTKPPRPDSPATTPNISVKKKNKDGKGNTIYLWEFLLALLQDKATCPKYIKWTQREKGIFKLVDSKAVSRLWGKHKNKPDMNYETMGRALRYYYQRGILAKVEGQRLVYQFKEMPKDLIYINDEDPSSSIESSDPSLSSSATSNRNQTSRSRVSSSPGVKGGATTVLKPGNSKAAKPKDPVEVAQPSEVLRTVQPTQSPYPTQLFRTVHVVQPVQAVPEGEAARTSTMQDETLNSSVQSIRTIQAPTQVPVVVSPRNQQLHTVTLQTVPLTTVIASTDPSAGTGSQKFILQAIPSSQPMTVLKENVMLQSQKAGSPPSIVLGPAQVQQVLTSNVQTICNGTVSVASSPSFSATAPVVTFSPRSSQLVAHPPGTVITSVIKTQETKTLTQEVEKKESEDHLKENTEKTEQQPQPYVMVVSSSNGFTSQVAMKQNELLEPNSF
# Chain of ETV1 (P50549 whole entry): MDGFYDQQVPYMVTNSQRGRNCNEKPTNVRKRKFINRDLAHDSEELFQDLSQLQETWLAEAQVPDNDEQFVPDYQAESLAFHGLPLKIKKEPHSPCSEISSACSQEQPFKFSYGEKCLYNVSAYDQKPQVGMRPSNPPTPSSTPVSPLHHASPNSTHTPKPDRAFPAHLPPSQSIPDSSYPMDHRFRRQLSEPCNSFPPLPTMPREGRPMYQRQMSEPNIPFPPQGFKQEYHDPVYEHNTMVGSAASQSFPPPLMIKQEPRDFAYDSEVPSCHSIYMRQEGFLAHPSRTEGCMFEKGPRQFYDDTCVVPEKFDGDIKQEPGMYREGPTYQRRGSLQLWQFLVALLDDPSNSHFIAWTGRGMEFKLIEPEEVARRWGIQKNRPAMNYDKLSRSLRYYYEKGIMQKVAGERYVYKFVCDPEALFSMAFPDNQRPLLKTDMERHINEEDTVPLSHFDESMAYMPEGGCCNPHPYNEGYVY
# Chain of ELF4 (Q99607 whole entry): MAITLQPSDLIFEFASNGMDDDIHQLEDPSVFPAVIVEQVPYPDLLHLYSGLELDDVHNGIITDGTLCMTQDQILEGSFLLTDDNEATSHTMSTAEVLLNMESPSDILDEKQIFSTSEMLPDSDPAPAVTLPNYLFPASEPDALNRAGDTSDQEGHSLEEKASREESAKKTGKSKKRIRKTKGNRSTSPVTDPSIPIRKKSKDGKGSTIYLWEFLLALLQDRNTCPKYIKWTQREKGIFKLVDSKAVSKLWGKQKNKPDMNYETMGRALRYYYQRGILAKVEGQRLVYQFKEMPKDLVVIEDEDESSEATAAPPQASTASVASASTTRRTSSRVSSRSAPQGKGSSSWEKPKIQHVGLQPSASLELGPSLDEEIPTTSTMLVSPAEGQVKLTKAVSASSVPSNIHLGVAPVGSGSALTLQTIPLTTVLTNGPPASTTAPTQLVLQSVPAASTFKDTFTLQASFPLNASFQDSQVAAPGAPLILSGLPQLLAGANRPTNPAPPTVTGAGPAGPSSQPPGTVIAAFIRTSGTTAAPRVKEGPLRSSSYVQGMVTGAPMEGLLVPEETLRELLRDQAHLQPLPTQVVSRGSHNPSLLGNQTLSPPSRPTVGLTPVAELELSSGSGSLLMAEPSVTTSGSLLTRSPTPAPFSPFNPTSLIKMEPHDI
sequence,measurement,setting,value
TATATT,binding signal,FLI1,"1.34 fold enrichment (6-mer frequency, TF over GST control)"
same,binding signal,ELK1,"1.33 fold enrichment (6-mer frequency, TF over GST control)"
same,binding signal,GABPA,"1.47 fold enrichment (6-mer frequency, TF over GST control)"
same,binding signal,ERG,"1.41 fold enrichment (6-mer frequency, TF over GST control)"
same,binding signal,ELF1,"1.47 fold enrichment (6-mer frequency, TF over GST control)"
same,binding signal,EHF,"1.43 fold enrichment (6-mer frequency, TF over GST control)"
same,binding signal,SPI1,"1.3 fold enrichment (6-mer frequency, TF over GST control)"
same,binding signal,SPIB,"1.34 fold enrichment (6-mer frequency, TF over GST control)"
same,binding signal,ELK3,"1.3 fold enrichment (6-mer frequency, TF over GST control)"
same,binding signal,FEV,"1.39 fold enrichment (6-mer frequency, TF over GST control)"
same,binding signal,ETV5,"1.43 fold enrichment (6-mer frequency, TF over GST control)"
same,binding signal,HSF1,"1.58 fold enrichment (6-mer frequency, TF over GST control)"
same,binding signal,SPIC,"1.56 fold enrichment (6-mer frequency, TF over GST control)"
same,binding signal,ELF4,"1.32 fold enrichment (6-mer frequency, TF over GST control)"
same,binding signal,ELK4,"1.65 fold enrichment (6-mer frequency, TF over GST control)"
same,binding signal,ETV2,"1.41 fold enrichment (6-mer frequency, TF over GST control)"
same,binding signal,ELF3,"1.58 fold enrichment (6-mer frequency, TF over GST control)"
same,binding signal,CRX,"1.93 fold enrichment (6-mer frequency, TF over GST control)"
same,binding signal,ETV1,"1.44 fold enrichment (6-mer frequency, TF over GST control)"
